A selection: hits, their analogues and other compounds. The true share with any hit is near 2.2%.
ATXN viability: viability counter-screen for ATXN expression inhibitors; 400,000 tested, 0.49% active; S2 cells (HEK-293 line with an ATXN2-luciferase reporter) viability, CellTiter-Fluor protease fluorescence, 24 h; Potency, µM (top dose mostly 56.7 µM), usual class: cytotoxic; also: nearly all actives have a fitted effect of over 40% in size
HepG2 viability: kills HepG2 cells in TGF-b inhibitor counter-screen | 410,000 tested, 0.76% active | Potency, µM (titrated, usually from 46.1 µM), actives largely listed as cytotoxic | HepG2 CAGA-GFP viability, ATP luminescence, 18 h
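HepG2 CAGA-GFP cells (1000/well, DMEM with 1% FBS) received compound, then TGF-beta at 500 pg/mL final, and were incubated 18 hours at 37 degrees C. Viability was read by CellTiter-Glo luminescence. Media-only wells were set as complete cell-killing and DMSO as no toxicity.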
LDHA inh: inhibitors of human lactate dehydrogenase A; activity change, % (values are at about 110 or 230 µM); P00338; purified LDHA, NADH/diaphorase-resazurin fluorescence; active compounds read low; 480,000 tested, 0.15% active; in the data active = activity change below about -30%; inconclusive = mostly about -25% to -30%
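Remaining NADH was detected by diaphorase (0.133 mg/mL) converting 37 µM resazurin to fluorescent resorufin, read at 0 and 20 minutes. The preceding 5-minute room-temperature reaction used 2 nM LDHA, 0.2 mM sodium pyruvate and 0.06 mM NADH at pH 7.4.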
TGFb inhibitor: blocks TGF-b signaling | HepG2 CAGA-GFP TGF-b/SMAD3 reporter, GFP fluorescence, 18 h; TGF-beta stimulated, 500 pg/mL final | Potency, µM (titrated, usually from 46.1 µM), most hits filed as inhibitors | 410,000 tested, 1.2% active | AID 588855; also: nearly all actives have a fitted effect of over 65% in size
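Using HEPG2 CAGA-GFP reporter cells at 1000 cells/well, we pinned test compounds, stimulated with recombinant TGF-beta (500 pg/mL final) and measured total well GFP after 18 h.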
mIDH1 inhibitor: blocks human mutant IDH1 R132H enzyme | Potency, µM (titrated, usually from 76.6 µM), most hits filed as inhibitors | O75874 | 390,000 tested, 0.093% active | IDH1-R132H enzyme, NADPH consumption, diaphorase/resazurin fluorescence | AID 602179; also: nearly all actives have a fitted effect of over 65% in size
Target sequence (O75874 whole entry R132H, stated change not applied): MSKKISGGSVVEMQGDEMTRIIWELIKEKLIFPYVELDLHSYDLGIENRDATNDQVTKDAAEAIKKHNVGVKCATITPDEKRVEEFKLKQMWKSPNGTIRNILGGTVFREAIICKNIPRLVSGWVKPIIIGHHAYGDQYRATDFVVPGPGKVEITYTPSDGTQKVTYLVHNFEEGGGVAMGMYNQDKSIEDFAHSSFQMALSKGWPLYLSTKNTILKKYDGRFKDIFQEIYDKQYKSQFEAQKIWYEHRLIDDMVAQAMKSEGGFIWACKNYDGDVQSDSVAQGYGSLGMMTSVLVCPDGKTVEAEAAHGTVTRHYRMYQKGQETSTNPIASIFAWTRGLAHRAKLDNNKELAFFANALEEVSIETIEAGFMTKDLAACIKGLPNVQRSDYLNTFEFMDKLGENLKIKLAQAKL
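IDH1-R132H (0.5 ug/mL) preincubated 30 min with compound, then NADPH (0.016 mM) and alpha-KG (2 mM) added; 80 min at RT, pH 7.5. Remaining NADPH coupled via diaphorase/resazurin to fluorescence (540/590 nm); concentration-response curves normalized to no-enzyme control.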
ATXN2 expr inh: inhibitors of ATXN2 expression; HEK-293 ATXN2-luciferase reporter, luminescence, 24 h; Potency, µM (series often up to 57 µM), usual class: inhibitors; 360,000 tested, 0.72% active; also: nearly all actives have a fitted effect of over 55% in size
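qHTS (up to 57 uM final) was run with 24 h compound exposure of reporter cells at 37 °C. Each well was multiplexed: SteadyGlo luminescence measured ATXN2-luciferase expression after a fluorogenic Gly-Phe-AFC viability readout (25 uM final).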
IDH1 autofl: counter-screen for mutant IDH1 inhibitors: fluorescence interference; shares compounds with mIDH1 inhibitor; Resorufin detection reagent fluorescence interference, cell-free; inhibition of signal, % at 51.2 µM; 750 tested, under 10 active; AID 623980
WT IDH1 inh: inhibits human wild-type IDH1, mutant selectivity check; WT IDH1 enzyme, NADPH diaphorase/resazurin fluorescence; shares compounds with mIDH1 inhibitor; 750 tested, 9% active; Potency, µM (top dose mostly 115 µM), actives largely listed as inhibitors; AID 623995; also: nearly all actives have a fitted effect of over 55% in size
Target sequence (O75874 whole entry, looked up): as the sequence (O75874 whole entry R132H, stated change not applied) above, with H132R counted along it
mIDH1 confirm: inhibits human mutant IDH1 enzyme in cherrypick confirmation | shares compounds with mIDH1 inhibitor | IDH1 R132H enzyme, NADPH diaphorase/resazurin fluorescence | 750 tested, 83% active | Potency, µM (highest dose often 76.6 µM), actives largely listed as inhibitors; also: nearly all actives have a fitted effect of over 50% in size
A number is an active result; – = inactive; ? = inconclusive; · = no result shown; [ ] = remark or other dose. Unless noted, calls follow the shape of the dose curve; as a rule, active = well fitted curve in the direction sought with a large enough effect; inconclusive = small, poorly fitted or top-dose-only effect, or another doubt; inactive = no such curve, though single readings can be large; an effect the other way counts as inactive or inconclusive.

SMILES	ATXN viability	HepG2 viability	LDHA inh	TGFb inhibitor	mIDH1 inhibitor	ATXN2 expr inh	IDH1 autofl	WT IDH1 inh	mIDH1 confirm
CCN(CC)C(=O)c1sc2c(c1C)c(=O)n(CCc1ccccc1)c(=O)n2Cc1cc(C)ccc1C	–	–	–	–	10µM	–	–	–	8.91µM
Cc1ccccc1C1=C/C(=C(\SS/C(C(=O)c2ccc(OCC(=O)O)c(Cl)c2Cl)=C2\C=C(c3ccccc3C)SS2)C(=O)c2ccc(OCC(=O)O)c(Cl)c2Cl)SS1	–	–	–	–	12µM	–	–	–	40µM
Cc1cc(C)nc(SCC(=O)NC2=NN=C(c3ccc(Br)cc3)CS2)n1	31.6µM	–	–	–	?	?	–	–	44.7µM
O=C(/C=C/c1cccs1)Nc1scc(-c2ccccc2)c1C(=O)O	–	–	–	–	?	–	–	35.5µM	35.5µM
Cc1nc(N2CCN(S(=O)(=O)c3ccccc3)CC2)c2cc(-c3ccccc3)sc2n1	–	–	–	–	–	–	·	·	·
CC1(C)Cc2c(c(N3CCOCC3)nc3sc4c(NN)ncnc4c23)CS1	–	–	–	?	23.3µM	?	–	?	14.1µM
COc1ccc(S(=O)(=O)Nc2ccc(S(=O)(=O)Nc3ccc(F)cc3)cc2)cc1C	–	–	–	–	?	–	–	–	39.8µM
CCOC(=O)c1ccc(N2C(=O)c3n[nH]c(C)c3C2c2ccccc2OC)cc1 (configuration not stated)	?	–	–	?	?	–	–	–	35µM
Oc1ccc(Cl)cc1C1=NNC(c2cccs2)C1 (configuration not stated)	–	–	–	–	–	–	·	·	·
CCOc1cc(CNC(=O)Cn2c(-c3cccs3)cc3cc(F)ccc32)ccc1OC	?	–	–	?	–	–	·	·	·
COC(=O)c1nc2ccccc2nc1N1CCN(c2ccc(Cl)cc2)CC1	·	·	–	·	·	·	·	·	·
COc1cc(SC#N)ccc1N=Cc1c(C)[nH]n(-c2ccc(C)cc2C)c1=O	–	–	–	–	41.4µM	–	–	–	15.8µM
c1cncc(Oc2cccc(Oc3cccnc3)c2)c1	–	–	–	–	–	–	·	·	·
O=C(Cn1cc(C(F)(F)F)cc(Cl)c1=O)Nc1cc(Cl)ccc1Cl	·	·	–	·	·	·	·	·	·
CC(=O)N1CCc2c(sc3c2c(=O)n(-c2cccc(Cl)c2C)c(=O)n3Cc2ccccc2C)C1	–	–	–	–	?	–	–	39.8µM	28.2µM
CCOC(=O)c1ccc(N2C(=O)c3n[nH]c(-c4cccs4)c3C2c2ccc(O)c(OC)c2)cc1 (configuration not stated)	?	–	–	?	?	?	–	–	14µM
COc1ccc(-c2c(C)nc(N)nc2-c2ccc(OCc3ccccc3)cc2O)cc1	·	·	–	·	·	·	·	·	·
Cc1cc(C)cc(N(C(=O)CCC(=O)Nc2cc(C)on2)C(C(=O)NC2CCCC2)c2ccco2)c1 (configuration not stated)	–	–	–	–	?	–	–	–	25µM
Cc1cc(Br)c2c(c1)/C(=C/C(=O)c1cccs1)C(=O)N2	?	–	–	?	–	?	·	·	·
C(=C\c1ccccc1)/CN1CCN(C(c2ccccc2)c2nnnn2C2CCCC2)CC1 (configuration not stated)	?	–	–	?	·	–	·	·	·
CCOC(=O)c1ccc(N2C(=O)c3n[nH]c(-c4ccco4)c3C2c2cccc(OC)c2)cc1 (configuration not stated)	?	–	–	4.5µM	?	?	–	–	?
COc1ccc(-n2c(=O)c3c4c(sc3n(Cc3cc(C)ccc3C)c2=O)CN(C(C)=O)CC4)c(OC)c1	–	–	–	?	?	?	–	?	14.1µM
O=C(O)CNS(=O)(=O)/C=C/c1ccccc1	–	–	–	–	–	–	·	·	·
Cc1ccc(S(=O)(=O)N2CCOCC2)cc1NC(=O)CNCc1ccccc1Cl	–	–	–	–	–	–	·	·	·
CC(=O)Nc1ccc(C2=NNC(=NCC3CCCO3)SC2)cc1 (configuration not stated)	–	–	–	–	?	–	–	–	45µM
SMILES	ATXN viability	HepG2 viability	LDHA inh	TGFb inhibitor	mIDH1 inhibitor	ATXN2 expr inh	IDH1 autofl	WT IDH1 inh	mIDH1 confirm
Cc1cc2cc(NS(=O)(=O)c3ccc(F)c(F)c3)ccc2[nH]1	·	·	–	·	·	·	·	·	·
COc1ccc(C(O)c2ncc(-c3ccccc3F)[nH]2)cc1 (configuration not stated)	–	–	–	–	·	–	·	·	·
Clc1ccc(-c2csc(NNC3=NCCCCC3)n2)cc1	?	–	–	–	?	–	–	?	44.7µM
CC1(C)OC2C(CO)OC(n3cnc4c(=S)nc[nH]c43)C2O1 (configuration not stated)	–	–	–	–	–	–	·	·	·
CCn1cc(C(=O)NCc2ccco2)c(=O)c2cc(S(=O)(=O)N3CCC(C)CC3)ccc21	–	–	–	?	33µM	–	–	–	18µM
Cc1cc(C)c(S(=O)(=O)/N=C2\C=C(NS(=O)(=O)c3ccccc3)C(=O)c3ccccc32)c(C)c1	?	–	–	–	–	–	·	·	·
COc1ccc(-c2cc(C(=O)NCCc3ccccc3)c3c(-c4ccc(Cl)cc4)[nH]nc3n2)cc1	?	–	–	–	–	–	·	·	·
O=C(O)c1ccccc1NS(=O)(=O)c1ccc(NN=Cc2ccccc2F)c([N+](=O)[O-])c1	–	–	–	–	–	–	·	·	·
C=CCn1cc(C(=O)NCc2ccco2)c(=O)c2cc(S(=O)(=O)N3CCCCCC3)ccc21	·	–	–	?	?	·	–	–	16µM
CCn1cc(S(=O)(=O)c2ccccc2)c(=O)c2cc(F)c(N3CCCCCC3)cc21	·	–	–	–	?	·	–	–	20µM
COc1ccc(C2=C(N3CCN(c4cccc(C)c4)C(C)C3)c3ccccc3C2=O)cc1 (configuration not stated)	?	–	–	–	–	–	·	·	·
COc1ccc(CCC(=O)NCc2ccc3c(c2)CCN3C(=O)c2ccccc2)cc1	·	–	–	–	–	·	·	·	·
CCn1cc(C(=O)NCc2ccco2)c(=O)c2cc(S(=O)(=O)N3CC(C)CC(C)C3)ccc21 (configuration not stated)	–	–	–	?	5.2µM	?	–	–	2.5µM
CC(C)(C)n1ncc2c(=O)n(Cc3ccc(F)cc3)cnc21	·	–	·	–	·	·	·	·	·
O=S(=O)(Nc1nc2ccccc2nc1Nc1cccc(Cl)c1)c1ccc(F)cc1	·	·	–	·	·	·	·	·	·

Screening data as filed in PubChem BioAssay.
